FH mod = Identification of activators of human fumarate hydratase by quantitative high-throughput screening; Fumarate hydratase, mitochondrial (Homo sapiens), P07954; FH coupled MDH/diaphorase resazurin fluorescence, 15 min; Potency, µM (titrated, usually from 79.9 µM), for the others: top-dose activity change, negative = inhibition, hits mostly inhibitors; hit rate 0.22% among 54,000; AID 1347055, 2019; further: potency means the concentration at half of the fitted maximal effect; on the % scale 0 is the no-effect control and ±100 the full control effect; the screen sought activators but most active calls are inhibition curves; nearly all actives have a fitted effect of over 45% in size
NTMT1 inhibitor = inhibitors of human N-terminal methyltransferase NTMT1 | Q9BV86 | NTMT1 MTase-Glo SAH luminescence, purified enzyme | Potency, µM (doses to about 114 µM), for the others: top-dose activity change, negative = inhibition, usual class: inhibitors | hit rate 2.5% among 59,000;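 further: potency means the concentration at half of the fitted maximal effect; plate controls were DMSO vehicle for no effect and no enzyme for full effect; nearly all actives have a fitted effect of over 65% in size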
Target sequence (Q9BV86 whole entry, looked up): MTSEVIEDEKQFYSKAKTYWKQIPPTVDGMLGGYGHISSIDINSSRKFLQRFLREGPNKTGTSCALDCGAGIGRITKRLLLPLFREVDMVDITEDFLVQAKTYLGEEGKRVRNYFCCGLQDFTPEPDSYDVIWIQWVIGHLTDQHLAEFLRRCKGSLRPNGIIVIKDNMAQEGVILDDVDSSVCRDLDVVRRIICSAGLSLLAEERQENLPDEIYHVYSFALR
Sfp qHTS opt = inhibits purified B. subtilis Sfp PPTase; shares compounds with NTMT1 inhibitor; purified Sfp PPTase enzyme activity, qHTS; Potency, µM (titrated, usually from 114 µM), for inactives: top-dose activity change, negative = inhibition, actives largely listed as inhibitors; hit rate 78% among 230
HM489 growth = Sfp PPTase inhibitors: growth inhibition of B. subtilis HM489 | shares compounds with NTMT1 inhibitor | hit rate 50% among 220 | B. subtilis HM489 (acpS-) growth, BacTiter-Glo, 5 h | AID 540353 | Potency, µM (top dose mostly 114 µM), for inactives: at the highest dose activity change, negative = inhibition, usual class: inhibitors
Sfp PPTase gel = Sfp PPTase inhibition, gel-based detection; Potency, µM (highest dose often 250 µM), inactives show at the highest dose activity change, negative = inhibition, actives largely listed as inhibitors; shares compounds with NTMT1 inhibitor; hit rate 54% among 220; purified Sfp PPTase, gel-based product detection
Sfp inh SAR2 = Sfp phosphopantetheinyl transferase inhibition, SAR round 2; shares compounds with NTMT1 inhibitor; purified Sfp enzyme, PPTase activity, qHTS; Potency, µM (series often up to 57.1 µM), for inactives: at the top dose activity change, negative = inhibition, actives largely listed as inhibitors; hit rate 87% among 230; AID 602370
hGST ctr = hGST A1-1 enzyme inhibition, Sfp SAR counter-screen. shares compounds with NTMT1 inhibitor. hGST A1-1 enzyme activity counter-screen, qHTS. Potency, µM (highest dose often 114 µM), inactives show top-dose activity change, negative = inhibition, most hits filed as inhibitors. 55 tested, under 10 active. AID 602391
HSD17B4 counter = inhibits human HSD17B4, off-target for HPGD inhibitors; shares compounds with NTMT1 inhibitor; purified HSD17B4, estradiol/NAD+, NADH fluorescence; Potency, µM (series often up to 57.1 µM), for inactives: at the top dose activity change, negative = inhibition, most hits filed as inhibitors; hit rate 10% among 230; AID 743187
ALDH1A1 inh = inhibits human ALDH1A1, off-target for HPGD inhibitors; hit rate 93% among 230; Potency, µM (series often up to 57.1 µM), without a hit: top-dose activity change, negative = inhibition, most hits filed as inhibitors; recombinant ALDH1A1, NADH fluorescence, propionaldehyde/NAD+; shares compounds with NTMT1 inhibitor
NNMT inh = counter-screen for NTMT1 inhibitors: human NNMT inhibition; shares compounds with NTMT1 inhibitor; NNMT MTase-Glo luminescence, SAH detection; Potency, µM (titrated, usually from 57.1 µM), for inactives: at the top dose activity, negative = inhibition, hits mostly inhibitors; hit rate 10% among 120
Target sequence (P40261 whole entry, looked up): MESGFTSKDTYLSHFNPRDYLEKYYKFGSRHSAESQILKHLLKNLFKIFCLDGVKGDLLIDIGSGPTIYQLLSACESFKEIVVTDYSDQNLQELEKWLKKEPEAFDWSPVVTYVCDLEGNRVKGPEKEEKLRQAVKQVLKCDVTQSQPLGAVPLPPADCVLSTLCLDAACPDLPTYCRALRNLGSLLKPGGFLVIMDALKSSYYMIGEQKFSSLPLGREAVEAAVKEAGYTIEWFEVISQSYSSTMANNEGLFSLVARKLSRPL
An asterisk follows results filed as active; ? = inconclusive; / = no result given; ! = repeats disagree; [ ] = dose if it differs, or a comment. This excerpt belongs to a sample that is enriched for hits. The call rests on the fitted dose curve; in most records, active means well fitted curve in the direction sought with a large enough effect; inconclusive means small, poorly fitted or top-dose-only effect, or another doubt; inactive means no such curve, though single readings can be large; an effect the other way counts as inactive or inconclusive.

SMILES	FH mod	NTMT1 inhibitor	NNMT inh	others
Fc1ccccc1CNCc1ccc(-c2ccnc3[nH]ccc23)cc1	-6%	?	?
c1ccc(-c2oc3ncnc(NC[C@@H]4CCCO4)c3c2-c2ccccc2)cc1	0%	10µM*	?
CC(C)c1cc2c(c(O)c1O)[C@@]13CCCC(C)(C)C1[C@@H](O)[C@@H]2OC3=O (stereo not given in full)	-9%[53.3 µM]	?	-10%[38.3 µM]
COc1cccc(-c2cn(-c3ccc(CCN4CCC(O)CC4)cc3)c3ncnc(N)c23)c1	-2%	13µM*	?
COc1ccc(NC(=O)c2ccc(-c3nc4ccccc4[nH]3)cc2)cc1OC	/	8%	/
O=C(CN(Cc1cccc2ccccc12)C1CC1)Nc1ccc(N2CCOCC2)cc1	/	1%	/
C/C=C/c1ccc2oc(-c3ccc(O)c(OC)c3)c(C)c2c1	?	4%[57.5 µM]	-9%
CN(C)c1nc(NC2CCC(NCCc3ccc(Br)cc3OC(F)(F)F)CC2)nc2ccccc12 (stereo not given)	-9%	35µM*	22µM*
c1nc(NCC2CCCO2)c2ccc(-c3ccc4c(c3)OCO4)cc2n1 (stereo not given)	/	-19%[57.5 µM]	/
Cc1ccnc(NC(=S)N2CC3CN(c4ncc(C(F)(F)F)cc4Cl)CC3C2)c1 (stereo not given)	/	?	/	Sfp qHTS opt=0.58µM*;Sfp inh SAR2=1.3µM*;hGST ctr=-3%;HSD17B4 counter=-2%;ALDH1A1 inh=0.38µM*
CC(C)(C)c1ccc(-c2nc3ccccc3[nH]2)cc1	0%[53.3 µM]	10µM*	?
CNCCn1c(=O)c2cc(OC)c(OC)cc2c2cnc3cc4c(cc3c21)OCO4	/	15%[29.8 µM]	/
Cc1cc2c(F)c(Oc3ncnn4cc(OCC(C)OC(=O)C(C)N)c(C)c34)ccc2[nH]1 (stereo not given)	-29%	?	/
CC(C)c1cc(CNc2nc(Nc3cc(C4CC4)[nH]n3)cc(N3CCN(C)CC3)n2)on1	2%	?	-16%
FC(F)(F)c1cnc(N2CCN(C(=S)Nc3cc(Cl)ccn3)CC2)c(Cl)c1	/	?	/	Sfp qHTS opt=9.4µM*;HM489 growth=12µM*;Sfp PPTase gel=?;Sfp inh SAR2=1.3µM*;HSD17B4 counter=-26%;ALDH1A1 inh=3.8µM*
Cc1cc(O)cc2c1[C@]1(C)CC[C@H]3C(C)(C)CCC[C@]3(C)[C@H]1C2	/	-20%[12.6 µM]	/
O=C(Nc1ccccc1)c1ccc(Nc2nnc(-c3ccc(O)cc3)c3ccccc23)cc1	-5%	7%[57.5 µM]	?
Cc1cc(C)nc(NC(=S)N2CCN(c3nccs3)CC2)c1	/	?	/	Sfp qHTS opt=?;HM489 growth=-27%;Sfp PPTase gel=20µM*!;Sfp inh SAR2=4.1µM*!;HSD17B4 counter=-15%;ALDH1A1 inh=11µM*
